The whole screen tested about 310,000 compounds, of which about 14,000 (4.5%) showed an effect of 50% or more. Effects have a minus sign here. Many of the other results were omitted from the sample, so strong results are more common in it than they were.
The molecules below were run against human ether-à-go-go-related gene (hERG) potassium channel (human, UniProt Q12809) (assay: primary screen, population patch clamp on CHO cells stably expressing hERG; higher = less effect of the substance).
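Note: peak tail current of the secondary pulse compared with the same well before compound.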

Chain of human ether-à-go-go-related gene (hERG) potassium channel (Q12809 whole entry, looked up): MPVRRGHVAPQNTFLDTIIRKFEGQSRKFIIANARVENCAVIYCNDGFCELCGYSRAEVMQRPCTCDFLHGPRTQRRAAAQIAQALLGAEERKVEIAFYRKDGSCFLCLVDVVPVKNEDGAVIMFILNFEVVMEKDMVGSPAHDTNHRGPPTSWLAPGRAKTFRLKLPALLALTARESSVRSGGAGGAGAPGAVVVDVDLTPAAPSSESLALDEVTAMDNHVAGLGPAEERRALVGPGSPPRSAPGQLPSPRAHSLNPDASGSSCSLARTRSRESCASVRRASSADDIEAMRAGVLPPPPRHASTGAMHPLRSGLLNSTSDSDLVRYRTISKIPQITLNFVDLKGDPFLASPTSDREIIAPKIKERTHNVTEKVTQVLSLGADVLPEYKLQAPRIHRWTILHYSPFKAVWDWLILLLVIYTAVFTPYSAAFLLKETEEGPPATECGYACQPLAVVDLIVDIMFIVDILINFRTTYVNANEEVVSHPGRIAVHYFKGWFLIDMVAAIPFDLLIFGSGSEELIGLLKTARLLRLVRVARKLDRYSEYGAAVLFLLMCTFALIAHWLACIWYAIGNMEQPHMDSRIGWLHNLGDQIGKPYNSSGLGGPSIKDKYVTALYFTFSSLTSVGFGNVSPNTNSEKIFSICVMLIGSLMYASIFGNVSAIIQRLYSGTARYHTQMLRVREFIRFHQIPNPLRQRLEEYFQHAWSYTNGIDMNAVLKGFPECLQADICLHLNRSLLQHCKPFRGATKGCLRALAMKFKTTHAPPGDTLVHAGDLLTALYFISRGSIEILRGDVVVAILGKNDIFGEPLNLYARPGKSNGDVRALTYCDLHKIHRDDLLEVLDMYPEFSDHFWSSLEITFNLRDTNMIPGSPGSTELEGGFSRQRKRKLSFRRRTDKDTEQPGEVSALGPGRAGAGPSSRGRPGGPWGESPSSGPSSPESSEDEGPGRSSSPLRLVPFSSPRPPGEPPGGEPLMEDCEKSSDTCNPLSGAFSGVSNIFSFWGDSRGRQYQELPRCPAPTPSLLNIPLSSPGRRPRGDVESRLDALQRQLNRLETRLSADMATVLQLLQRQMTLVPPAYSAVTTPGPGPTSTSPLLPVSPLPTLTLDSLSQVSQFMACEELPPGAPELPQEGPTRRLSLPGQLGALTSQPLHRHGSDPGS

Structure (SMILES) | hERG current change (%, negative = inhibition) at 10uM
CCc1nnc(NC(=O)C2CC(=O)N(CCc3ccc(F)cc3)C2)s1 (centres unmarked) | 4.54%
COc1ccc(/C=N/OC(=O)Nc2ccccc2)cc1[N+](=O)[O-] | -58.4%
C#CCNC(=O)C1=C[C@@H](c2ccc(C(F)(F)F)cc2)C[C@@H](OCCCCO)O1 | -53.8%
COc1ccccc1NC(=O)c1ccc(-n2cccn2)nc1 | 3.91%
COc1ccc(NC(=O)c2cn(CCC#N)nc2-c2cc3ccccc3o2)cc1 | -0.308%
CCC1=NN2C(=N)/C(=C\c3cccn3-c3c(C)cccc3C)C(=O)N=C2S1 | -79.4%
CCOC(=O)CSc1ccc2nnc(-c3cccs3)n2n1 | -51.2%
CCn1c(SCc2ccc([N+](=O)[O-])cc2)nnc1C(C)NC(=O)c1ccc(C)cc1 (centres unmarked) | -33.6%
C=CCN1C(=O)/C(=C2/Sc3ccccc3N2C)SC1=Nc1c(C)n[nH]c1C | -3.99%
Cc1ccc(-n2c(SCCN)nnc2-c2cccc(C)c2)cc1.O=C(O)C(=O)O | -38%
O=C(c1ccc2c(c1)OCO2)C1CCCN(Cc2ccc3nsnc3c2)C1 (centres unmarked) | -71.4%
O=C(Nc1cccc(Cl)c1)N(CCN1CCOCC1)Cc1cccc(Cl)c1 | -22.1%
CCOc1ccccc1N1CCN(Cc2ccco2)CC1 | -14.9%
COc1cccc(NC(=O)NCCc2ccc(Cl)cc2)c1 | 9.47%
Cc1ccccc1N1CCN(CCCCN2C(=O)C3CCCN3C2=O)CC1.Cl.O (centres unmarked) | -65.4%
COc1cccc(N2C(=O)CN(Cc3ccc(OC)c(OC)c3)C2=S)c1 | 17%
CCOC(=O)CCc1c(C)nc(SCC(=O)O)c(C#N)c1C | -2.59%
CS(=O)(=O)c1ccc(-c2nnc(NC(=O)c3cccc(N4C(=O)CCC4=O)c3)o2)cc1 | 6.65%
CCOC(=O)C(CCCOc1cccc(OC)c1)C(=O)OCC | -14.9%
Cc1ccc2[nH]c(=O)c(C(c3nnnn3CCc3ccccc3)N3CCOCC3)cc2c1 (centres unmarked) | -10.5%
CCN(CC)CCn1c2c(c(SCC(=O)Nc3ccccc3Cl)nc1=O)CCC2 | -59.8%
CCOC(=O)C1CCN(S(=O)(=O)c2ccc3c(c2)N(C(C)=O)CCO3)CC1 | -67.2%
CN1CCN(c2ccc(Cl)cc2NC(=O)c2cccc(S(=O)(=O)N(C)C)c2)CC1 | -36.9%
C=CCn1c(NC(=O)c2ccc(Br)o2)c(C(=O)OCC)sc1=S | 37%
O=C(c1cccs1)N1CCCC(N2CCN(c3cccc(C(F)(F)F)c3)CC2)C1 (centres unmarked) | -68.4%
Cc1cc(-c2ccccc2)nc(N(C)NC(=O)c2ccc(Cl)cc2)c1S(C)(=O)=O | 0.236%
COc1cc(C(=O)NC(=S)Nc2ccc3oc(=O)ccc3c2)cc(OC)c1OC | 9.8%

Structure (SMILES) | hERG current change (%, negative = inhibition) at 10uM
COc1ccc(C(=O)N/N=C(\C)Cn2nc([N+](=O)[O-])cc2C)cc1 | -15.8%
Cc1cc(C)n(CC(O)COc2c(C)cccc2C)n1 (centres unmarked) | -1.28%
COCCCNC(=O)c1ccc2c(c1)OCO2 | -9.98%
O=C1CCN(CCc2ccccc2)CCN1[C@H](CSc1ccc(Br)cc1)c1ccccc1 | -66.2%
COc1ccccc1N1C(=O)c2cccc3c(N(C)CCO)ccc(c23)C1=O | 5.75%
CCc1nccn1CCC(=O)N1CCCC(N2CCN(c3cccc(Cl)c3)CC2)C1 (centres unmarked) | -36.1%
COc1ccc(C2C(C(=O)OCC(=O)N3CCCCC3)CCC(=O)N2c2ccc(OC)cc2)cc1 (centres unmarked) | -13.3%
CN(Cc1nc(-c2cnccn2)no1)Cc1n[nH]c2c1CCCCC2 | -0.424%
CCCOC(=O)c1ccc(-[n+]2c(-c3ccccc3)cc(-c3ccccc3)cc2-c2ccccc2)cc1.[O-][Cl+3]([O-])([O-])[O-] | -77.2%
CC(=O)c1ccc(OCC(O)COc2ccc(C(C)=O)cc2)cc1 | -11.3%
Cc1ccc2c(c1)cc(CN(Cc1ccc3c(c1)OCO3)C(=O)c1cnccn1)c1nnnn12 | -45.7%
Br.O=C1SC(SC(=Nc2ccccc2)Nc2ccccc2)C(=O)N1c1ccccc1 (centres unmarked) | 11.1%
CCc1cccc(NC(=O)C2CCCN(S(=O)(=O)c3cccnc3)C2)c1 (centres unmarked) | -5.51%
CCOC(=O)C1CCCN(C(=O)CNC(=O)c2nn(-c3ccc(OC)c(Cl)c3)c(=O)c3ccccc23)C1 (centres unmarked) | -5.66%
Cc1ccc(S(=O)(=O)N2C(=O)CCC2C(=O)Nn2cnnc2)cc1 (centres unmarked) | 5.62%
CCCNC(=O)OC[C@H]1O[C@H](CCO/N=C/[C@@H](OC)[C@H](C)/C=C/CC(=O)OC)C=C[C@@H]1Oc1ccc(OC)cc1 | -11.1%
CC(=O)c1cccc(NC(=O)CN(C)Cc2ccc(OC(F)F)cc2)c1 | -55%
Cc1ccc(Cn2ncc3c(N4CCN(c5ccc(C)cc5)CC4)ncnc32)cc1 | 8.18%
CC(NC(=O)c1cc(F)c(F)c(F)c1F)c1ccc(-n2ccnc2)cc1 (centres unmarked) | -65.2%
Cc1ncc(CN2CCN(CCC(C)C)C(CCO)C2)s1 (centres unmarked) | -20.1%
O=C(CC12CC3CC(CC(C3)C1)C2)Nc1cccc2ncccc12 | -23%
Cc1ccc2cc3cc(C(=O)NCCN4CCOCC4)oc3nc2c1 | -14.5%
COc1ccccc1/C(O)=C(\C#N)c1nc2ccccc2[nH]1 | 15%
COc1cccc(CN2CCN(Cc3cc(OC)c(OC)cc3[N+](=O)[O-])CC2)c1.O=C(O)C(=O)O | -46.3%
Cc1ccc(NS(=O)(=O)c2c(C)[nH]c(=O)[nH]c2=O)c(C)c1 | 24.3%
COc1ccc(OCc2cc(C(=O)O)c(C)o2)cc1 | 2.69%
